Source: PubChem BioAssay
EPAC1 antagonist – EPAC1 (human) antagonism | O95398 | EPAC1 GEF assay, Rap1b-BODIPY-GDP exchange fluorescence | Potency, µM (titrated, usually from 115 µM), usual class: inhibitors | 360,000 tested, 0.14% active | AID 720709; also: nearly all actives have a fitted effect of over 50% in size
Target sequence (O95398 whole entry, looked up): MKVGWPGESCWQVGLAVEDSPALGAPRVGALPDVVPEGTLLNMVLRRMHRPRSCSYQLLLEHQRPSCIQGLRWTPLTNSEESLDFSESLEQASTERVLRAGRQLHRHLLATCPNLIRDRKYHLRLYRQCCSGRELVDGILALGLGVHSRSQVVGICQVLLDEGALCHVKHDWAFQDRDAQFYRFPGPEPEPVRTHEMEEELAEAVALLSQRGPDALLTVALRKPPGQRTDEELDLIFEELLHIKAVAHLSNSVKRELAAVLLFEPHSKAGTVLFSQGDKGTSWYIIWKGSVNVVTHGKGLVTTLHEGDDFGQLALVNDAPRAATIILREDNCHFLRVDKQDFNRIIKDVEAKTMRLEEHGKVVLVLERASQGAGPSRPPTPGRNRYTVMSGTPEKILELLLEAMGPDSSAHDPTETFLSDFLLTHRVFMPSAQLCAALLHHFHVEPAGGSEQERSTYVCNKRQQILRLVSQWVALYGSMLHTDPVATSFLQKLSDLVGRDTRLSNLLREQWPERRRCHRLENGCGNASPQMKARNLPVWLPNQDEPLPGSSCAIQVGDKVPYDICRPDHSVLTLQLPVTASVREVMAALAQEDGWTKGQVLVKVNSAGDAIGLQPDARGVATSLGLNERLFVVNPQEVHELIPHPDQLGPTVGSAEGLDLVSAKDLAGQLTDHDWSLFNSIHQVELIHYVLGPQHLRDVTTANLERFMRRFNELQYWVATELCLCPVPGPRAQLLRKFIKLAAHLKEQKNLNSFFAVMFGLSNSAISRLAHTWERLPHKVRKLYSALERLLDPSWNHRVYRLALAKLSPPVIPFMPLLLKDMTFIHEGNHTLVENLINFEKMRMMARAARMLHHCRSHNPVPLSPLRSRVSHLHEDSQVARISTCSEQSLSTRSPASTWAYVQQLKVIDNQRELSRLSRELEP
USP1 inh – inhibitors of human USP1/UAF1 deubiquitinase | Potency, µM (doses to about 57.1 µM), usual class: inhibitors | 390,000 tested, 0.23% active | recombinant USP1/UAF1, Ub-Rhodamine cleavage fluorescence | O94782; also: nearly all actives have a fitted effect of over 60% in size
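In this screen, compounds sit with the deubiquitinase complex (1nM) for 15 min at room temperature before Ub-Rho is added at 150nM final. Fluorescence rise is then followed for 6 reads every 60 seconds.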
EPAC1 ag – activates human EPAC1 exchange factor; Potency, µM (doses to about 154 µM), actives largely listed as activators; AID 720707; 360,000 tested, 0.073% active; O95398; EPAC1 agonist qHTS, biochemical assay; response scale: 100% = response to 6.5 mM cAMP; also: nearly all actives have a fitted effect of over 60% in size
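Read-out is the fluorescence drop as BODIPY-GDP leaves Rap1B (480 nm excitation, 540 nm emission), recorded every 5 minutes over 30 minutes. Reactions held 100 nM EPAC1, 250 nM Rap1B–BODIPY-GDP and 50 uM GDP, with 6.5 mM cAMP setting full activation.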
EPAC2 ag – activates human EPAC2 exchange factor; Q8WZA2; 360,000 tested, 0.079% active; EPAC2 activation, biochemical qHTS; response scale: 100% = 6.5 mM cAMP response; Potency, µM (series often up to 154 µM), usual class: activators; also: nearly all actives have a fitted effect of over 50% in size
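Nucleotide exchange monitored as fluorescence drop when BODIPY-GDP leaves Rap1B. Reaction: 100 nM EPAC2, 250 nM RAP1B-BODIPY-GDP, 50 uM GDP, room temperature, kinetic read over 30 min. Activity expressed relative to 6.5 mM cAMP.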
EPAC2 antag – antagonists of human EPAC2; Q8WZA2; EPAC2 GEF exchange of Rap1B-BODIPY-GDP, fluorescence; 360,000 tested, 0.18% active; Potency, µM (top dose mostly 114 µM), actives largely listed as inhibitors; AID 720708; also: nearly all actives have a fitted effect of over 45% in size
Numbers stand for hits; . = inactive; ? = inconclusive; / = no result given. In the library only some 0.49% were active in any assay of this set; here they are far more common. Calls follow the shape of the dose curve; as a rule, active = well fitted curve in the direction sought with a large enough effect; inconclusive = small, poorly fitted or top-dose-only effect, or another doubt; inactive = no such curve, though single readings can be large; an effect the other way counts as inactive or inconclusive.

SMILES	EPAC1 antagonist	USP1 inh	EPAC1 ag	EPAC2 ag	EPAC2 antag
CCOC(=O)c1sc2ccccc2c1S(=O)(=O)Nc1c(C)cccc1C	/	.	/	/	/
CC(C)NS(=O)(=O)c1ccc(OCC(=O)N2CCN(c3cccc(Cl)c3)CC2)cc1	/	.	/	/	/
COc1cccc(C2C3CN(C)CC=C3C(C#N)=C(N)C2(C#N)C#N)c1OC (stereo not given)	.	?	.	.	.
O=Cc1cccc(Oc2ncccn2)c1	.	.	.	.	.
O=C(N/N=C/c1ccccc1O)c1cccc(C(F)(F)F)c1	7.94µM	.	.	.	.
C#CCSc1nc2sc3c(c2c(=O)n1-c1cccc(OC)c1)CCN(C(C)=O)C3	/	.	/	/	/
CCSc1ncc(Cl)c(C(=O)Nc2ccc(S(=O)(=O)N3CCCCC3)cc2)n1	/	.	/	/	/
CN=c1scc(C)n1/N=C/c1ccc(O)c(O)c1O	50.1µM	.	.	.	.
Cc1cccn2c(=O)c3cc(C#N)c(=NC(=O)c4ccccc4)n(Cc4ccco4)c3nc12	89.1µM	.	.	.	?
COc1ccc(CCn2c(=N)c(S(=O)(=O)c3ccc(C)cc3)cc3c(=O)n4ccccc4nc32)cc1	.	.	.	.	89µM
O=C(N/N=C/c1c(O)ccc2ccccc12)c1cccnc1	?	.	.	.	.
CN(C)S(=O)(=O)c1ccc2c(c1)/C(=C/c1cc3c([nH]1)CCCC3)C(=O)N2	.	32µM	?	.	.
COCCN=c1scc(-c2cccs2)n1/N=C/c1ccc(O)c(O)c1O	56.2µM	.	.	.	.
O=C1NC(=S)S/C1=C/c1ccc(N2CCOCC2)o1	.	?	.	.	.
CCOc1ccccc1C(=O)N1CC(=O)Nc2ccc(Cl)cc2C1c1ccccc1 (stereo not given)	/	.	/	/	/
O=[N+]([O-])/C=C/c1cn(Cc2ccc(Cl)cc2)c2ccccc12	.	?	?	100µM	.
CC(C)OC(=O)c1c2c(n3ccccc13)C(=O)c1ccccc1C2=O	.	28µM	.	.	.
CC1=Nc2ccc(C)cc2/C1=C/c1c(N)n2c(S(=O)(=O)C(C)C)nsc2nc1=O	50µM	.	.	.	.
CC(=O)Nc1cc(OC(C)=O)c2nonc2c1OC(C)=O	?	3.98µM	.	.	.
O=C(CCn1c(=O)c2cccn2c2ccc(F)cc21)NCCc1ccccc1Cl	/	.	/	/	/
CCOc1ccc(/C=C2/SC(=O)NC2=S)cc1	.	.	.	.	.
O=C(O)CC/C(=C\c1ccc(N2CCCC2)c([N+](=O)[O-])c1)c1nc2ccccc2s1	44.7µM	.	89.1µM	.	.
O=C(Nc1sc2c(c1C(=O)NCc1ccco1)CCCC2)c1cc(=O)c2ccccc2o1	/	.	/	/	/
CN(C)c1ccc(C(=O)OCC(=O)Nc2ccc(S(N)(=O)=O)cc2)cc1	50µM	?	?	.	50µM
CC(C)Cn1c(N)c(C(=O)NCC2CCCO2)c2nc3ccccc3nc21 (stereo not given)	50µM	.	.	.	.
SMILES	EPAC1 antagonist	USP1 inh	EPAC1 ag	EPAC2 ag	EPAC2 antag
CC(=O)N1CCc2c(sc(NC(=O)CS(=O)(=O)c3ccc(F)cc3)c2C(N)=O)C1	.	.	126µM	.	.
COc1ccc(N2CCN(c3oc(/C=C/c4ccccc4OC)nc3C#N)CC2)cc1	/	.	/	/	/
CCC(C(=O)N1CCN(c2cc(Cl)ccc2C)CC1)n1nc(C)n2c(cc3occc32)c1=O (stereo not given)	/	.	/	/	/
Cc1ccc(/C=C(\C#N)C(=O)Nc2cccc(Br)c2)o1	/	.	/	/	/
COc1cccc(C2=NN(C(=O)c3ccco3)C(c3ccco3)C2)c1 (stereo not given)	.	.	.	.	14µM
O=C1C(=O)c2ccccc2C(O)=C1c1ccccc1F	.	.	.	.	.
Cc1ccc(C(=O)c2cn(Cc3ccc(F)cc3)c3nc(C)ccc3c2=O)cc1	/	.	/	/	/
O=C1c2cccc3cccc(c23)C(=O)N1c1ccc(O)cc1	.	.	.	.	.
O=C(c1ccccc1)c1ccc(O)cc1O	.	28µM	100µM	100µM	.
COc1ccccc1N(C)S(=O)(=O)c1ccc(C(=O)OCC(=O)Nc2cc(C)on2)cc1	.	.	.	.	.
O=[N+]([O-])c1cc(Cc2ccccc2)cc(C=Nc2ccc(N3CCOCC3)cc2)c1O	.	25.1µM	.	.	?
CC1CCN(S(=O)(=O)c2ccc3c(ccn3CCC(=O)NCc3ccccc3F)c2)CC1	/	.	/	/	/
O=C(Cn1c(=O)oc2cc(S(=O)(=O)NC3CCCC3)ccc21)Nc1ccc(F)c(F)c1	/	.	/	/	/
O=C(COc1ccc(Cl)cc1)Nc1c(-c2cccs2)nc2ccccn12	.	.	.	.	.
O=C(COC(=O)C1CC1)Nc1ccccc1Sc1ccccc1	.	.	.	.	56µM
O=S(=O)(Nc1nccs1)c1ccc(NCc2cc(Br)cc(Br)c2O)cc1	?	.	.	.	2.8µM
CCCCCn1c(NC(=O)c2ccco2)c(S(=O)(=O)c2ccc(C)cc2)c2nc3ccccc3nc21	?	?	.	.	.
CCc1nnc(NS(=O)(=O)c2ccc(NC(=S)NC(=O)/C=C/c3ccc(C(C)C)cc3)cc2)s1	79µM	25µM	.	.	?
CCN1CC=C2C(C#N)=C(N)C(C#N)(C#N)C(CCc3ccccc3)C2C1 (stereo not given)	?	22.4µM	100µM	50.1µM	44.7µM
Clc1ccc(CON/C=N/c2ncnc3sccc23)cc1	.	.	.	7.9µM	.
Cn1c2ccccc2c2cc(/C=N/NC(=O)c3cc(O)ccc3O)ccc21	56µM	?	.	.	.
O=C1/C(=C/C=C/c2ccccc2)Oc2c1ccc(O)c2CN1CCN(CCO)CC1	.	?	?	?	.
CCOC(=O)c1ccc(NCn2c(=O)oc3ccccc32)cc1	.	25.1µM	.	.	.
CCCCCCCCN1C(=O)[C@H](CC(=O)NCc2ccc(OC)c(OC)c2)C[C@@]2(C(=O)OC)CCCCC=C12	.	/	.	.	38µM
COC(=O)Cc1c(C)c2cc(Cl)c(OC(=O)c3ccco3)cc2oc1=O	.	.	.	.	.
CN1/C(=C\C=O)C(C)(C)c2ccccc21	.	.	.	.	.
CC(C)CCNc1c(-c2cccs2)nc2ccccn12	.	.	.	.	44.7µM
CCOc1ccc(S(=O)(=O)N2Cc3ccccc3CC2C(=O)Nc2ccc(NC(C)=O)cc2)cc1 (stereo not given)	/	.	/	/	/
CCc1ccc(S(=O)(=O)NCc2nc3cccnc3n2Cc2ccccc2Cl)cc1	/	.	/	/	/
COc1ccccc1NC1=C(N2CCCCC2)C(=O)c2ccccc2C1=O	.	18µM	.	.	.
